In PubChem BioAssay (NCATS):
Results filed as inconclusive are left out. Calls of active or inactive are those of the source. Calls come from the whole dose curve; as a rule, active = well fitted inhibition curve with a large enough effect; inconclusive = small, poorly fitted or top-dose-only effect, or effect the other way; inactive = flat fitted curve, though single readings scatter.

biological target: Ubiquitin carboxyl-terminal hydrolase 2 (Homo sapiens) (UniProt O75604); experiment: qHTS Validation Assay for Inhibitors of Ubiquitin-specific Protease USP2a Using CHOP2 as the Reporter (AID 463106); settings: USP2a cleavage of CHOP2 reporter, enzymatic; series mostly up to 38.3 µM; activity, negative = inhibition: at the top concentration;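 for activity, negative = inhibition: plate controls were DMSO for no effect and full inhibition by NEM for full effect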
Excerpt: NIH Molecular Libraries Screening Centers Network [MLSCN]
NIH Chemical Genomics Center [NCGC]
PI Name: Nicholson, Ben. Progenra Inc, Malvern, PA
Homeostasis of cellular proteins is maintained through a combination of synthesis and degradation. The pathway that accounts for the majority of protein degradation is the ubiquitin-proteasomal pathway. Ubiquitin (Ub) is highly conserved in all cells and the generation of a multi-Ub chain typically targets proteins for degradation by the proteasome. However, ubiquitination is highly reversible and dynamic. Deubiquitination, the reverse process, is catalyzed through the action of enzymes referred to as isopeptidases or deubiquitinating enzymes (DUBs). This group of enzymes is collectively responsible for maintaining adequate pools of free ubiquitin and regulating the ubiquitination status of cellular proteins. The class of DUBs referred to as the ubiquitin-specific proteases (USP) family functions endoproteolytically to cleave Ub chains from a wide range of protein substrates. USP2a deubiquitinates fatty acid synthase (FASN) which has recently been identified as an emerging oncology target. To identify inhibitors of USP2a a cell-free assay was employed.
The reporter enzyme chosen is an enterokinase called CHOP2, which is activated when the Ub is cleaved by USP2. The free and now activated reporter can subsequently act on its reporter substrate. […] The assay was developed by Progenra, Inc. and has been licensed for sale by LifeSensors, Inc. as Ub-CHOP2-Reporter-Kit (#PR1101).
NCGC Assay Protocol Summary:
The assay buffer, prepared fresh at the day of the assay, contains 20mM Tris-HCl pH 8.0, 2mM CaCl2, 2mM beta-Mercaptoethanol, 0.05% CHAPS. 3ul of 20nM (10nM final) USP2 core, which is stored on ice, is dispensed into a medium-binding black solid Kalypsys 1,536 well plate using the Kalypsys dispenser. The assay plate is then pinned with 23nL compound with the Kalypsys pintool in columns 5-48. The controls are pinned as follows: column 1 two-fold dilutions of 2M NEM in duplicate; column 2 2M NEM (final concentration 38.2mM); column 3&4 DMSO. The assay plate is incubated at RT for 30min. Subsequently, 1.5uL of 100nM (25nM final) Ub-CHOP2 and 1.5uL of 100nM (25nM final) Reporter Substrate (both stored on ice and protected from light) were dispensed into the plate using the Kalypsys dispenser. Plates were read after 60min RT incubation on a ViewLux (Perkin Elmer) plate reader using the following wavelengths Ex 485nm /Em 531nm.
Data were normalized to the to AC100 inhibition (NEM). Concentration-response curves were fitted to the normalized data and the concentration-response curves were then classified based on curve quality (r2), response magnitude and degree of measured activity. The time zero reading was used to flag fluorescence artifacts.
Keywords: ubiquitination, deubiquitination, proteases, profluorescent, MLSMR, MLPCN, NIH Roadmap, qHTS, NCGC
Potency is the fitted concentration of half-maximal effect.

Ubiquitin carboxyl-terminal hydrolase 2 (Homo sapiens), sequence (O75604 whole entry, looked up): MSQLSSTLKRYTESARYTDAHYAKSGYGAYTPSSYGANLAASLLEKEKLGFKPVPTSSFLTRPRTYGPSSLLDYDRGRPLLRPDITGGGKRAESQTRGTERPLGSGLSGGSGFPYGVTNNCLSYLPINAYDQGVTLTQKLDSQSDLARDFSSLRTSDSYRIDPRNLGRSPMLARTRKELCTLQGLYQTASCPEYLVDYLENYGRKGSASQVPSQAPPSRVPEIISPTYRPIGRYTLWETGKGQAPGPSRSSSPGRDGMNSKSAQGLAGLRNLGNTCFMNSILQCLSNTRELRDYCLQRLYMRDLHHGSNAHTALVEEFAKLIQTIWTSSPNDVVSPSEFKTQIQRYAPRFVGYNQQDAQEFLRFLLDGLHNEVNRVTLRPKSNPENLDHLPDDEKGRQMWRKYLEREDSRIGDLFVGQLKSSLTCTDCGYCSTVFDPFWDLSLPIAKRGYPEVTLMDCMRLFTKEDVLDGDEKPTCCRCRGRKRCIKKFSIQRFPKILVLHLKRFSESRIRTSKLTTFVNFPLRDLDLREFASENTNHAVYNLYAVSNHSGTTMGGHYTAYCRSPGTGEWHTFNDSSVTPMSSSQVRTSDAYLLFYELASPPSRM

Structure (SMILES)	activity, negative = inhibition	Potency
COc1ccccc1N1CCNCC1	-7.13% (inactive)	
Cc1cc2c(C(C)C)c(O)c(O)c(C=O)c2c(O)c1-c1c(C)cc2c(C(C)C)c(O)c(O)c(C=O)c2c1O		5.21 µM (active)
CNCC(O)c1ccc(O)cc1 (stereo not drawn)	0.903% (inactive)	
CCC1(C2=NCCN2)Cc2ccccc2O1 (stereo not drawn)	0.994% (inactive)	
Cc1cccc(C)c1NC1=NCCCS1	-8.75% (inactive)	
O=C1NCN(c2ccccc2)C12CCN(CC1COc3ccccc3O1)CC2 (stereo not drawn)	0.484% (inactive)	
CC[C@@H](CO)NC(=O)[C@@H]1C=C2c3cccc4c3c(cn4C)C[C@H]2N(C)C1	2.1% (inactive)	
Cc1cccc(C)c1NC(=O)CN1CCCC1=O	1.71% (inactive)	
c1ccc2c(c1)OCC(C1=NCCN1)O2 (stereo not drawn)	-0.705% (inactive)	
O=c1[nH]c2ccccc2n1C1CCN(CCCC(c2ccc(F)cc2)c2ccc(F)cc2)CC1	-6.4% (inactive)	
Fc1ccc(C(OCCN2CCN(CCCc3ccccc3)CC2)c2ccc(F)cc2)cc1	0.123% (inactive)	
COc1ccc(C(CN(C)C)C2(O)CCCCC2)cc1 (stereo not drawn)	0.157% (inactive)	
CC(C)=CCOc1c2occc2cc2ccc(=O)oc12	-2.18% (inactive)	
Cc1ncc(CNC(=O)N(CCCl)N=O)c(N)n1	-3.94% (inactive)	
COC[C@H]1OC(=O)c2coc3c2[C@@]1(C)C1=C(C3=O)C2CCC(=O)[C@@]2(C)C[C@H]1OC(C)=O (stereo partly drawn)	-2.13% (inactive)	
NCC(O)c1ccc(O)cc1 (stereo not drawn)	-0.298% (inactive)	
CC(CCc1ccccc1)NC(C)C(O)c1ccc(O)cc1 (stereo not drawn)	0.0659% (inactive)	

Structure (SMILES)	activity, negative = inhibition	Potency
CC(O)(CS(=O)(=O)c1ccc(F)cc1)C(=O)Nc1ccc(C#N)c(C(F)(F)F)c1 (stereo not drawn)	0.5% (inactive)	
C=C(C)[C@H]1Cc2c(ccc3c2O[C@@H]2COc4cc(OC)c(OC)cc4[C@@H]2C3=O)O1	-5% (inactive)	
NCC(CC(=O)O)c1ccc(Cl)cc1 (stereo not drawn)	-0.307% (inactive)	
CN1C[C@H](CNC(=O)OCc2ccccc2)C[C@@H]2c3cccc4c3c(cn4C)C[C@H]21	5.92% (inactive)	
C[C@@H]1O[C@@H](O[C@H]2C[C@@H](O)[C@]3(CO)[C@H]4[C@H](O)C[C@]5(C)[C@@H](C6=CC(=O)OC6)CC[C@]5(O)[C@@H]4CC[C@]3(O)C2)[C@H](O)[C@H](O)[C@H]1O	0.265% (inactive)	
NN=C(N)N		inactive
CC(=O)[C@H]1CC[C@H]2[C@@H]3CC[C@H]4C[C@H](O)CC[C@]4(C)[C@H]3C(=O)C[C@]12C	1.63% (inactive)	
Nc1ccncc1	4.07% (inactive)	
c1ccc(C2CC2)c(OCC2=NCCN2)c1	-0.7% (inactive)	
N#CC(C#N)=Cc1ccc(O)c(O)c1	-1.28% (inactive)	
CC(=O)[C@H]1CC[C@H]2[C@@H]3CC[C@H]4C[C@](C)(O)CC[C@]4(C)[C@H]3CC[C@]12C	0.377% (inactive)	
CCCN1CCC[C@@H]2Cc3[nH]ncc3C[C@H]21		inactive
Cc1ccc(S(=O)(=O)N[C@@H](CCCCN)C(=O)CCl)cc1	-2.42% (inactive)	
CCCN1CCC[C@@H]2Cc3nc(N)ncc3C[C@H]21	-0.535% (inactive)	
O=c1[nH]c2ccccc2n1CCCN1CCC(n2c(=O)[nH]c3cc(Cl)ccc32)CC1	2.3% (inactive)	
CCCC(C)(COC(N)=O)COC(=O)NC(C)C (stereo not drawn)	-1.25% (inactive)	
